About 79,000 compounds went through this panel and 15% of them were active in at least one assay; those are over-represented in the sample as a whole. No stated cut-off is given here; in the data, active means growth inhibition above about 70%; inactive means the rest.
Assays:
[1] = NCI Yeast Anticancer Drug Screen. Data for the rad50 strain (AID 155);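 further: 0% = growth of vehicle-only cultures of the same strain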; details: S. cerevisiae rad50 strain growth inhibition; at 50.0 µM; active compounds read high
Procedure, shortened: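 Yeast carrying a defined DNA repair defect were exposed to test compounds, and growth was compared with vehicle-treated controls to give percent inhibition.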

[2] = NCI Yeast Anticancer Drug Screen. Data for the mec2-1 strain (AID 157); details: S. cerevisiae mec2-1 strain, at 50.0 µM, active compounds read high
Procedure, shortened: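 Strain: mec2-1 (DNA repair/cell cycle alteration). Compound exposure, then growth measured; inhibition expressed relative to vehicle.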

[3] = NCI Yeast Anticancer Drug Screen. Data for the sgs1 mgt1 strain (AID 161);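 further: 0% = growth of cultures given vehicle only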; details: S. cerevisiae sgs1 mgt1 strain, at 50.0 µM, active compounds read high
Procedure, shortened: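 Genetically altered yeast, compound exposure, growth inhibition relative to vehicle.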

[4] = NCI Yeast Anticancer Drug Screen. Data for the cln2 rad14 strain (AID 165);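 further: 0% = growth equal to vehicle treated cultures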; details: S. cerevisiae cln2 rad14 strain, at 50.0 µM, active compounds read high
Procedure, shortened: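 Compounds are applied to the cln2 rad14 yeast strain, and growth is then compared with that of vehicle-treated cultures to give inhibition.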

[5] = NCI Yeast Anticancer Drug Screen. Data for the bub3 strain (AID 167); details: S. cerevisiae bub3 mutant strain, at 50.0 µM, active compounds read high
Procedure, shortened: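 Compounds were applied to a genetically altered yeast strain carrying a cell-cycle control defect. Growth inhibition was scored against vehicle-treated controls.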

[6] = NCI Yeast Anticancer Drug Screen. Data for the mlh1 rad18 strain (AID 175); details: S. cerevisiae mlh1 rad18 strain growth inhibition; at 50.0 µM; active compounds read high
Procedure, shortened: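 Read-out is yeast growth inhibition, calculated against vehicle-only controls. The compound was applied to a strain engineered with DNA damage repair alterations.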

Measured: growth inhibition

O=C(Nc1ccc(Cl)cc1)NS(=O)(=O)c1coc2cc(F)ccc2c1=O
inactive: [1] 7% | [2] -11.2% | [3] -23.6% | [4] 31.6% | [5] 16.4% | [6] 11.4%

CCOc1cc2c(cc1O)CC[C@@H]1[C@@H]2CC[C@]2(C)C(OS(=O)OC3CC[C@@H]4[C@H]5CCc6cc(O)c(OCC)cc6[C@@H]5CC[C@@]34C)CC[C@@H]12 (stereo not given in full)
inactive: [1] -12.8% | [2] 0.25% | [3] 4.8% | [4] 26.7% | [5] 18.6% | [6] -15.5%

CN1N=Nc2ccccc2C1(O)c1ccccc1 (stereo not given)
inactive: [1] 8.7% | [2] -3.05% | [3] 0.25% | [4] -18.6% | [5] -11.9% | [6] 6.9%

O=C1C(O)CCN1C1CCCCC1 (stereo not given)
inactive: [1] 10.7% | [2] -6.95% | [3] -0.3% | [4] -2.85% | [5] 4.55% | [6] 0.2%

O=C1CC2(CCC(O)(c3ccc(Cl)cc3)C(C(=O)c3ccc(Cl)cc3)C2)C(=O)c2ccccc2N1 (stereo not given)
inactive: [1] -15.1% | [2] -3.55% | [3] -16.9% | [4] -23.5% | [5] -19.4% | [6] -48.6%

O=c1c2ccccc2n2n1Cc1ccccc1C2
inactive: [1] 38.1% | [2] 9.1% | [3] -11.5% | [4] 6.95% | [5] 12.2% | [6] 59.4%

Cc1ccc(N2P(N(C)C)N(c3ccc(C)cc3)P2(=O)N(C)C)cc1 (stereo not given)
inactive: [1] 12.4% | [2] 22.4% | [3] 9.45% | [4] -5.6% | [5] 3.6% | [6] 6.4%

Cc1cc2c(C(C)C)c(O)c(O)c(C=Nc3ccccc3)c2c(O)c1-c1c(C)cc2c(C(C)C)c(O)c(O)c(C=Nc3ccccc3)c2c1O
inactive: [1] 1.45% | [2] 34% | [3] 49.6% | [4] -23% | [5] -2.3% | [6] 52.8%

CN(CC1=C(O)C(=O)C(CN(C)Cc2c(O)ccc3ccccc23)=C(O)C1=O)Cc1c(O)ccc2ccccc12
inactive: [1] 30.7% | [2] 4.85% | [3] 34.1% | [4] -1.25% | [5] 5.3% | [6] 28.9%

CC1CCOCO1 (stereo not given)
inactive: [1] -3.3% | [2] 0.1% | [3] -1.05% | [4] 1.75% | [5] 13.1% | [6] -9.2%

O=C(O)c1c2ccccc2nc2c1sc1ccccc12
inactive: [1] -17.9% | [2] -8% | [3] -3.05% | [4] -63.6% | [5] -1.45% | [6] -7.85%

COC(=O)C(C(=O)C(=O)Nc1cccc(O)c1)c1nc2ccc(Cl)cc2[nH]c1=O (stereo not given)
inactive: [1] -19% | [2] -3.95% | [3] -41.3% | [4] 2.55% | [5] -8.65% | [6] -13.9%

C[C@H](C(O)CC(=O)C(C)(C)O)[C@H]1CC[C@@]2(C)[C@@H]3CC[C@H]4C(C)(C)[C@@H](OC5OC(COC6OC(CO)C(O)C(O)C6O)C(O)C(O)C5O)CC[C@]4(C)C3=CC[C@]12C (stereo not given in full)
inactive: [1] -12.7% | [2] -19.3% | [3] -20.2% | [4] -0.05% | [5] -23.4% | [6] -75.8%

CCCCNCCCC(C(=O)O)c1ccccc1 (stereo not given)
inactive: [1] 2.1% | [2] -3.4% | [3] 3.8% | [4] -10.3% | [5] -35.2% | [6] 6.75%

c1ccc2c(c1)ccc1cccc[n+]12
inactive: [1] -25.4% | [2] -7.75% | [3] -13% | [4] -12.4% | [5] -16.7% | [6] -36.6%

Nc1nc(O)c(N)c(=O)[nH]1
inactive: [1] -18.2% | [2] -16.9% | [3] -15.8% | [4] -17.8% | [5] -4.05% | [6] -20.9%

CC(=O)NC1(C)CC[C@H]2CC1C(C)=NC2(C)C (stereo not given in full)
inactive: [1] -13.2% | [2] -3.95% | [3] -6.9% | [4] 2.85% | [5] -8.15% | [6] -14.3%

COc1ccc(C2CC(=O)Oc3ccccc3O2)cc1 (stereo not given)
inactive: [1] 39% | [2] 16.4% | [3] 32.2% | [4] 27.9% | [5] 23.6% | [6] 38.1%

CC1(C)Cc2ccccc2C1=O
inactive: [1] 16.1% | [2] -4.85% | [3] 4% | [4] -53.6% | [5] -1.65% | [6] -2%

Cn1ccnc1Sc1ccccn1
inactive: [1] -8.7% | [2] 30.1% | [3] 1.7% | [4] 21.9% | [5] 7.3% | [6] 6.15%
